The record followed here is PubChem BioAssay (NCATS).

The source made the active and inactive calls.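 Rule for the calls: active = compounds whose dose series gives a full or clear partial fitted curve of increased nuclear translocation; inconclusive = weak partial curve or effect only at the top dose; inactive = no dose-dependent translocation response.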 Where only a bound is given, the exact number is not on record here.
Potency is the fitted concentration of half-maximal effect.

Chain of Glucocorticoid receptor (Homo sapiens) (P04150 whole entry, looked up): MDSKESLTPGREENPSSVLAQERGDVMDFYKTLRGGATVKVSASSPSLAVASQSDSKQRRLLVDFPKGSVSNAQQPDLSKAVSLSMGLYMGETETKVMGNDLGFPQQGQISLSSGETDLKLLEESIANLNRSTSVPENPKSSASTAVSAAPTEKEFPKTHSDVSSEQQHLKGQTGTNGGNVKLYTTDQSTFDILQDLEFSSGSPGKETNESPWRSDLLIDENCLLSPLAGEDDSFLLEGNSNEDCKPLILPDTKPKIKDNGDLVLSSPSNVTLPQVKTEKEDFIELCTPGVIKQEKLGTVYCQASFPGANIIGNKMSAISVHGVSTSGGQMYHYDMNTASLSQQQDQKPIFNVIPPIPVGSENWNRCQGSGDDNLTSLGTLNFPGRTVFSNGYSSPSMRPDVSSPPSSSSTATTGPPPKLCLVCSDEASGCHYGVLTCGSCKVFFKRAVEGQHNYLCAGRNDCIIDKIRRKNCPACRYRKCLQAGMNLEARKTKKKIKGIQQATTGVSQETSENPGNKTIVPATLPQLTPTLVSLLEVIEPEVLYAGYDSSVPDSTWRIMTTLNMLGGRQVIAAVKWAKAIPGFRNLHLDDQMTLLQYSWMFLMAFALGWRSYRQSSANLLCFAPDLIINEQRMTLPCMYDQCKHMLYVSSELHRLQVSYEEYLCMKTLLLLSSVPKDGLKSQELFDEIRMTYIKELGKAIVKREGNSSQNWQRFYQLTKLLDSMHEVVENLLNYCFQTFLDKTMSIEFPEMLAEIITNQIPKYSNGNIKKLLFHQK

The target of this assay is Glucocorticoid receptor (Homo sapiens) (UniProt P04150). The assay is described as follows: GR-GFP Redistribution (AID 450). The note with it: U2OS GR-GFP nuclear translocation, laser cytometry, 2 h. The text has this:
NIH Molecular Libraries Screening Centers Network [MLSCN]
NIH Chemical Genomics Center [NCGC]
The glucocorticoid receptor (GR) Redistribution assay (BioImage) enables the visualization of GR cytoplasmic to nuclear translocation by the use of a GR-GFP fusion. GR is normally cytosolic, however ligands such as dexamethasone, cause nuclear translocation where the protein binds to response elements and interacts with various co-factors to modulate transcription. Because both functional agonists and antagonists can induce nuclear translocation, this assay can detect ligands regardless of their effects on gene expression. GR-GFP expressing U20S cells were used here. Dexamethasone was the positive control for translocation and data normalization. Detection of nuclear translocation was performed in 1536-well plates using the Acumen laser scanning plate cytometer (TTP LabTech). Validation of this assay and a detailed protocol have been described.
NCGC Assay Protocol Summary:
GR-GFP U2OS cells were maintained in DMEM with Glutamax and high glucose, 1% v/v penicillin-streptomycin, and 0.5 mg/mL Geneticin. For cell culture, 10% […] fetal bovine serum (FBS) was used (Invitrogen #26140-079). For cell plating 10% dextran, charcoal-stripped FBS (Hyclone SH30068.03) was used. U2OS cells were trypsin treated, suspended in medium, and passed through a 40 um basket filter. The cells were seeded at 600 cells/5 uL/well into clear-bottom black sided 1536-well plates and incubated for approximately 20 hrs, 37degC, 5%, CO2 in a tissue culture incubator. Twenty-three nL of compound was delivered by pin tool and the plates were incubated as above for 2 hrs. The compounds were tested as a 7-point titration ranging from 46 uM to 0.6 nM. The cells were fixed using the Kalypsys Washer/Dispenser station. The fixing protocol involved aspiration of the cell media, addition of 6 uL/well of PBS, aspiration of PBS, addition of 5uL/well of 100% methanol, aspiration of methanol, and addition of 3 uL/well PBS with 1.5 uM propidium iodide (PI). The plates were read by the Acumen Explorer using a 1 x 8 um scan of the whole well area. PI fluorescence triggered the collection of PI and GFP signals. A nuclei population was defined by a 10 to 100 um width and depth filter that eliminated small and large fluorescent particles. Two subpopulations of nuclei were then defined by peak intensity of GFP fluorescence to obtain translocated and untranslocated objects. The number of translocated objects was used for data normalization.
Keywords: NIH Roadmap, MLSCN, MLI, MLSMR, sOGT, qHTS, NCGC
Turning to `CC(=O)NCCNc1ncnc2ccc(-c3c(C)noc3C)cc12`, the Potency was > 46 µM (inactive).

`Cn1c(=O)c(-c2cc(F)cc(F)c2)nc2cnc(N3CCOCC3)nc21`: the Potency was > 9.22 µM (inactive).

Consider `COc1ccc(-n2c(=O)c(-c3cccs3)nc3cnc(N(C)C)nc32)cc1`, for which the Potency was > 9.22 µM (inactive).

As to `COc1cccc(Cn2c(=O)c(-c3ccccc3)nc3cnc(N4CCNCC4)nc32)c1`, the Potency is > 9.22 µM (inactive).

Consider `O=c1cnc2cnc(Nc3ccccc3)nc2n1Cc1cccs1`, for which the Potency was > 9.22 µM (inactive).

For the compound `CN(C)c1ccc(-c2cc(Nc3ccc(F)cc3)ncn2)cc1`, the Potency was > 46 µM (inactive).

For `COc1ccccc1-c1cncnc1-n1ccnc1`, the Potency is > 46 µM (inactive).

`COc1ccc(CNc2cc(-c3ccccc3Cl)ncn2)c(OC)c1`: the Potency was > 46 µM (inactive).

As to `CN1CCN(c2ncc3nc(-c4cc(F)cc(F)c4)c(=O)n(CCc4ccccc4)c3n2)CC1`, the Potency was > 9.22 µM (inactive).

With `Cc1nc2cnc(Oc3cccc(Cl)c3)nc2n(CCC#N)c1=O`, the Potency was > 9.22 µM (inactive).

On to `Cc1ccccc1-c1cc(Nc2ccccc2)ncn1`, for which the Potency is > 46 µM (inactive).

For `Cc1nc2cnc(N3CCNCC3)nc2n(Cc2cccs2)c1=O`, the Potency is > 9.22 µM (inactive).

As to `c1nc(N2CCNCC2)c2cc(-c3ccc4c(c3)OCO4)ccc2n1`, the Potency was > 46 µM (inactive).

In the case of `CN(Cc1ccco1)c1ncncc1-c1ccccc1Cl`, the Potency is > 46 µM (inactive).

As to `CS(=O)(=O)Nc1cccc(-c2cncnc2Nc2ccc(F)cc2)c1`, the Potency was > 46 µM (inactive).

As to `Cc1nc2cnc(N3CCN(C)CC3)nc2n(CCC#N)c1=O`, the Potency is > 9.22 µM (inactive).

In the case of `CN1CCN(c2ncnc3ccc(-c4ccc5c(c4)OCO5)cc23)CC1`, the Potency was > 46 µM (inactive).

Turning to `CN(C)c1ncc2nc(-c3cccs3)c(=O)n(CCC#N)c2n1`, the Potency was > 9.22 µM (inactive).

Take `CCNc1ncc2nc(-c3cc(F)cc(F)c3)c(=O)n(C)c2n1`: the Potency was > 9.22 µM (inactive).

For `c1ccc(CNc2ccnc(-c3ccoc3)n2)cc1`, the Potency is > 46 µM (inactive).

For `COc1ccccc1CNc1ccnc(-c2ccc3c(c2)OCO3)n1`, the Potency is > 46 µM (inactive).

As for `CCNc1ncc2nc(C)c(=O)n(-c3ccc(OC)cc3)c2n1`, the Potency is > 9.22 µM (inactive).

Take `FC(F)(F)c1ccccc1-c1nccc(N2CCNCC2)n1`: the Potency is > 46 µM (inactive).

As to `CN1CCN(c2nc(-c3ccccc3C(F)(F)F)nc3ccccc23)CC1`, the Potency was > 46 µM (inactive).

With `COc1ccccc1-c1nccc(NCc2cnc(C)cn2)n1`, the Potency is > 46 µM (inactive).

On to `COCCNc1ncnc2ccc(-c3ccccc3C)cc12`, for which the Potency is > 46 µM (inactive).

Consider `CN1CCN(c2ncnc3ccc(-c4ccccc4C#N)cc23)CC1`, for which the Potency is > 46 µM (inactive).

Regarding `O=c1c(-c2ccc(F)cc2)nc2cnc(Oc3ccccc3)nc2n1C1CC1`, the Potency was > 9.22 µM (inactive).

Regarding `Cn1cc(-c2nc3cncnc3n(-c3ccccc3)c2=O)c2ccccc21`, the Potency is > 9.22 µM (inactive).

Regarding `CN1CCN(c2cc(-c3ccccc3C(F)(F)F)ncn2)CC1`, the Potency is > 46 µM (inactive).

With `Cc1nc2cnc(Nc3ccccc3)nc2n(C2CC2)c1=O`, the Potency is > 9.22 µM (inactive).

For `c1nc(NC2CCNCC2)c2cc(-c3ccoc3)ccc2n1`, the Potency was > 46 µM (inactive).

As to `CN(C)c1ncc2nc(-c3ccc(F)cc3)c(=O)n(C[C@H]3CCCO3)c2n1`, the Potency is > 9.22 µM (inactive).

With `O=c1c(-c2ccccc2)nc2cnc(Nc3ccccc3)nc2n1Cc1cccs1`, the Potency is > 9.22 µM (inactive).

As to `COc1ccc(-n2c(=O)cnc3cnc(Oc4ccccc4)nc32)cc1`, the Potency is > 9.22 µM (inactive).

Turning to `COCCn1c(=O)c(CCc2ccccc2)nc2cnc(Nc3cccc(OC)c3)nc21`, the Potency was > 9.22 µM (inactive).

Regarding `Cc1ccccc1-c1cc(NCCN2CCOCC2)ncn1`, the Potency is > 46 µM (inactive).

On to `CNc1nc(-c2ccccc2Cl)nc2ccccc12`, for which the Potency is > 46 µM (inactive).

Consider `CN1CCN(c2ncc3ncc(=O)n(C4CC4)c3n2)CC1`, for which the Potency is > 9.22 µM (inactive).

Take `COc1cccc(Cn2c(=O)cnc3cnc(Oc4ccccc4)nc32)c1`: the Potency was > 9.22 µM (inactive).
